This is part of a sample that, as a whole, favours compounds with a hit. Of some 83,000 tested, about 20% had one in any assay.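 The test compound was applied at a single concentration to cells in 96-well plates for 48 hours, and percent growth was recorded.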 A number with no mark means an inactive call. Active and inactive are the calls of the source. Rule for the calls: active = growth percent below 10; inactive = the rest.
Tests used:
Assay in all cases: NCI-60 one-dose screen, 48 h (100 = growth as untreated, 0 = no growth, -100 = all killed)
[1] = tested on: NCI-H23 lung
[2] = tested on: NCI-H226 lung
[3] = tested on: NCI-H322M lung
[4] = tested on: HOP-62 NSCLC
[5] = tested on: NCI-H460 lung
[6] = tested on: HOP-92 NSCLC
[7] = tested on: NCI-H522 lung
[8] = tested on: A549/ATCC NSCLC
[9] = tested on: 786-0 renal
[10] = tested on: COLO 205 colon
[11] = tested on: DU-145 prostate
[12] = tested on: K-562 leukemia; settings: 10 µM unless noted
[13] = tested on: MALME-3M melanoma
[14] = tested on: MDA-MB-231 breast
[15] = tested on: RXF 393 renal
[16] = tested on: SF-268 CNS
[17] = tested on: SF-295 CNS
[18] = tested on: SF-539 CNS
[19] = tested on: UACC-257 melanoma
[20] = tested on: M14 melanoma

In the case of COc1c(B(O)O)cccc1-c1nc2ccc3cn[nH]c3c2c2c1CCCC2, the growth ([1]; 10 µM unless noted) is reported as 72.8%, the growth ([2]; 10 µM unless noted) is reported as 49.5% and the growth ([3]; 10 µM unless noted) is reported as 67.7%. The growth ([4]; 10 µM unless noted) was 68.7%, the growth ([5]; 10 µM unless noted) was 56.8% and the growth ([6]; 10 µM unless noted) was 27.2%. The growth ([7]; 10 µM unless noted) was 62.6%, the growth ([8]; 10 µM unless noted) was 41.9% and the growth ([9]; 10 µM unless noted) was 31.8%. It also gave a growth ([10]; 10 µM unless noted) of 71.7%, a growth ([11]; 10 µM unless noted) of 69.1% and a growth [12] of 74.7%. The growth ([13]; 10 µM unless noted) was 87%, the growth ([14]; 10 µM unless noted) was 25.3% and the growth ([15]; 10 µM unless noted) was -30.3% (active). The growth ([16]; 10 µM unless noted) was 50.3%, the growth ([17]; 10 µM unless noted) was 70% and the growth ([18]; 10 µM unless noted) was 9.76% (active). It also gave a growth ([19]; 10 µM unless noted) of 83.9% and a growth ([20]; 10 µM unless noted) of 88.4%.
Work on O=C(NC(=S)N1CCN(c2ncnc3c2cnn3-c2ccccc2)CC1)c1ccc(Br)cc1 yielded a growth ([1]; 10 µM unless noted) of 64.4%, a growth ([2]; 10 µM unless noted) of 60.6% and a growth ([3]; 10 µM unless noted) of 75.4%. It also gave a growth ([4]; 10 µM unless noted) of 37.4%, a growth ([5]; 10 µM unless noted) of 69.2% and a growth ([6]; 10 µM unless noted) of 47.2%. The growth ([7]; 10 µM unless noted) was 60.9%, the growth ([8]; 10 µM unless noted) was 80.6% and the growth ([9]; 10 µM unless noted) was 72%. For the same compound, the growth ([10]; 10 µM unless noted) was 98.7%, the growth ([11]; 10 µM unless noted) was 87.3% and the growth [12] was 61.4%. It also gave a growth ([13]; 10 µM unless noted) of 53.4%, a growth ([14]; 10 µM unless noted) of 75.4% and a growth ([15]; 10 µM unless noted) of 69.1%. For the same compound, the growth ([16]; 10 µM unless noted) was 58.5%, the growth ([17]; 10 µM unless noted) was 48.3% and the growth ([18]; 10 µM unless noted) was -17.5% (active). For the same compound, the growth ([19]; 10 µM unless noted) was 88.7% and the growth ([20]; 10 µM unless noted) was 83.1%.
CC/C(=C(\c1ccc(O)cc1)c1ccc(OCCN(C)C(=O)COCCNC(=O)Cc2ccc3c(c2)CN([C@@H]2CCC(=O)NC2=O)C3=O)cc1)c1ccccc1 showed a growth ([1]; 1 µM) of 102%, a growth ([1]; 10 µM) of 86.6% and a growth ([2]; 1 µM) of 77.4%. The growth ([2]; 10 µM) was 6.46% (active), the growth ([3]; 1 µM) was 77.5% and the growth ([3]; 10 µM) was 37.9%. The growth ([4]; 1 µM) was 72%, the growth ([4]; 10 µM) was 16.2% and the growth ([5]; 1 µM) was 124%. For the same compound, the growth ([5]; 10 µM) was 106%, the growth ([6]; 1 µM) was 8.46% (active) and the growth ([6]; 10 µM) was -0.223% (active). For the same compound, the growth ([7]; 1 µM) was 92.2%, the growth ([7]; 10 µM) was 95.3% and the growth ([8]; 1 µM) was 95.7%. For the same compound, the growth ([8]; 10 µM) was 75.2%, the growth ([9]; 1 µM) was 94% and the growth ([9]; 10 µM) was 90.6%. For the same compound, the growth ([10]; 1 µM) was 72.2%, the growth ([10]; 10 µM) was 33.8% and the growth ([11]; 1 µM) was 103%. The growth ([11]; 10 µM) was 104%, the growth ([13]; 1 µM) was 24.7% and the growth ([13]; 10 µM) was -13.3% (active). The growth ([14]; 1 µM) was -5.08% (active), the growth ([14]; 10 µM) was -26.3% (active) and the growth ([15]; 1 µM) was 100%. The growth ([15]; 10 µM) was 99.4%, the growth ([16]; 1 µM) was 77% and the growth ([16]; 10 µM) was 51.8%. The growth ([17]; 1 µM) was 103%, the growth ([17]; 10 µM) was 81.9% and the growth ([18]; 1 µM) was 78.3%. It also gave a growth ([18]; 10 µM) of 55.1%, a growth ([19]; 1 µM) of 96.4% and a growth ([19]; 10 µM) of 95.4%. For the same compound, the growth ([20]; 1 µM) was 82.1% and the growth ([20]; 10 µM) was 68.9%.
For Cc1ccc2nc(NC(=O)Nc3cccc(Cl)c3)sc2c1, the growth ([1]; 10 µM unless noted) was 93.8%, the growth ([2]; 10 µM unless noted) was 96.4% and the growth ([3]; 10 µM unless noted) was 93.7%. It also gave a growth ([4]; 10 µM unless noted) of 111%, a growth ([5]; 10 µM unless noted) of 99.1% and a growth ([6]; 10 µM unless noted) of 119%. It also gave a growth ([7]; 10 µM unless noted) of 94%, a growth ([8]; 10 µM unless noted) of 106% and a growth ([9]; 10 µM unless noted) of 107%. The growth ([10]; 10 µM unless noted) was 117%, the growth ([11]; 10 µM unless noted) was 118% and the growth [12] was 90.3%. For the same compound, the growth ([13]; 10 µM unless noted) was 93.5%, the growth ([14]; 10 µM unless noted) was 92% and the growth ([15]; 10 µM unless noted) was 121%. For the same compound, the growth ([16]; 10 µM unless noted) was 118%, the growth ([17]; 10 µM unless noted) was 98.8% and the growth ([18]; 10 µM unless noted) was 102%. The growth ([19]; 10 µM unless noted) was 111% and the growth ([20]; 10 µM unless noted) was 97.6%.
In the case of CN(C)CCCc1ccc(Nc2cnn(C)c(=O)c2Cl)cc1, the growth ([1]; 10 µM unless noted) is reported as 98%, the growth ([2]; 10 µM unless noted) is reported as 99% and the growth ([3]; 10 µM unless noted) is reported as 92.9%. For the same compound, the growth ([4]; 10 µM unless noted) was 108%, the growth ([5]; 10 µM unless noted) was 103% and the growth ([6]; 10 µM unless noted) was 110%. For the same compound, the growth ([7]; 10 µM unless noted) was 96.3%, the growth ([8]; 10 µM unless noted) was 93.8% and the growth ([9]; 10 µM unless noted) was 95.9%. For the same compound, the growth ([10]; 10 µM unless noted) was 118%, the growth ([11]; 10 µM unless noted) was 116% and the growth [12] was 89.8%. For the same compound, the growth ([13]; 10 µM unless noted) was 88.8%, the growth ([14]; 10 µM unless noted) was 108% and the growth ([15]; 10 µM unless noted) was 90.2%. It also gave a growth ([16]; 10 µM unless noted) of 113%, a growth ([17]; 10 µM unless noted) of 89.2% and a growth ([18]; 10 µM unless noted) of 94%. The growth ([19]; 10 µM unless noted) was 98.5% and the growth ([20]; 10 µM unless noted) was 100%.
For CC/C(=C(/c1ccc(O)cc1)c1ccc(OCCN(C)C(=O)CCOCCNC(=O)Cc2ccc3c(c2)CN([C@@H]2CCC(=O)NC2=O)C3=O)cc1)c1ccccc1, the growth ([1]; 1 µM) was 98.2%, the growth ([1]; 10 µM) was 92.8% and the growth ([2]; 1 µM) was 93.9%. The growth ([2]; 10 µM) was 47%, the growth ([3]; 1 µM) was 88.1% and the growth ([3]; 10 µM) was 67%. For the same compound, the growth ([4]; 1 µM) was 82.5%, the growth ([4]; 10 µM) was 52.3% and the growth ([5]; 1 µM) was 130%. The growth ([5]; 10 µM) was 103%, the growth ([6]; 1 µM) was 22.2% and the growth ([6]; 10 µM) was 20.8%. It also gave a growth ([7]; 1 µM) of 92%, a growth ([7]; 10 µM) of 91.2% and a growth ([8]; 1 µM) of 93.1%. For the same compound, the growth ([8]; 10 µM) was 87.8%, the growth ([9]; 1 µM) was 97.2% and the growth ([9]; 10 µM) was 84.2%. The growth ([10]; 1 µM) was 102%, the growth ([10]; 10 µM) was 62.3% and the growth ([11]; 1 µM) was 109%. It also gave a growth ([11]; 10 µM) of 101%, a growth ([13]; 1 µM) of 42.7% and a growth ([13]; 10 µM) of 13.3%. The growth ([14]; 1 µM) was 11%, the growth ([14]; 10 µM) was -5.68% (active) and the growth ([15]; 1 µM) was 104%. It also gave a growth ([15]; 10 µM) of 93.8%, a growth ([16]; 1 µM) of 96.5% and a growth ([16]; 10 µM) of 72.6%. The growth ([17]; 1 µM) was 103%, the growth ([17]; 10 µM) was 94.7% and the growth ([18]; 1 µM) was 87.9%. For the same compound, the growth ([18]; 10 µM) was 78.4%, the growth ([19]; 1 µM) was 91% and the growth ([19]; 10 µM) was 96.1%. It also gave a growth ([20]; 1 µM) of 92.2% and a growth ([20]; 10 µM) of 65%.
